Records with an inconclusive call do not appear. Activity calls are given as the source filed them. Unless noted, calls come from the whole dose curve.
Experiments:
[1] = Nuclear factor erythroid 2-related factor 2/antioxidant responsive element (Nrf2/ARE) small molecule agonists: qHTS cell viability counter screen in human keratinocytes (AID 1919968; active = well fitted curve in the direction sought with a large enough effect in the repeat runs; an effect the other way counts as inactive or inconclusive; note: nearly all actives have a fitted effect of over 55% in size; note: potency is the fitted concentration of half-maximal effect)
Summary of the method: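 Parallel cytotoxicity read: KeratinoSens HaCaT cells, compound treatment 23 h, viability by CellTiter-Fluor fluorescence 1 h post-reagent.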

[2] = Nuclear factor erythroid 2-related factor 2/antioxidant responsive element (Nrf2/ARE) small molecule agonists: luciferase reporter gene qHTS assay in human keratinocytes (AID 1919969); note: nearly all actives have a fitted effect of over 35% in size
[3] = target: Gonadotropin-releasing hormone receptor (Homo sapiens) (UniProt P30968); test: Human gonadotropin-releasing hormone receptor (GnRHR) small molecule agonists, calcium flux assay in GnRHR-HEK293 cells (AID 1920063); note: nearly all actives have a fitted effect of over 35% in size
Chain of Gonadotropin-releasing hormone receptor (Homo sapiens) (P30968 whole entry, looked up): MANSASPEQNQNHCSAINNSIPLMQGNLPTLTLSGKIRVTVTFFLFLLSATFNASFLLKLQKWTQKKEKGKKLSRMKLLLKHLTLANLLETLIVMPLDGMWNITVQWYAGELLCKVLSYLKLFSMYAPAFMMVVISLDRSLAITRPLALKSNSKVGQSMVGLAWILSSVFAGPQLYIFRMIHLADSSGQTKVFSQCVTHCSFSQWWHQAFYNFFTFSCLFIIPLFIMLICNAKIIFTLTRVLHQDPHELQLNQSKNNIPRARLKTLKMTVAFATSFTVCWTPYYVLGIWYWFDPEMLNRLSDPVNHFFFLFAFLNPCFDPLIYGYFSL
Summary of the method: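 Calcium flux, agonist mode, human GnRHR stably integrated in HEK293; dye 1 h at 37 C before compound; Ex/Em=480/540 kinetic read, 3 min; 15 concentrations, triplicate.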

[4] = G protein-coupled receptor (GPCR) small molecule agonists, calcium flux assay: HEK293 wild type cell line counter screen (AID 1920065)
Summary of the method: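 Non-specific calcium responders were flagged by adding DMSO-dissolved compounds to dye-loaded cells and reading 480/540 nm fluorescence each second for 3 min; ATP served as positive control.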

[5] = p53 small molecule agonists, cell-based qHTS assay with human liver microsomes (AID 1963577)
Summary of the method: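 Fluorescence of the beta-lactamase reporter in p53RE-bla cells, detected with LiveBLAzer substrate (2 h, room temperature, dark), served as the read-out after 16 h compound exposure at 37 C with human liver microsomes and NADPH, each 0.5 mg/mL final.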

[6] = p53 small molecule agonists, cell-based qHTS assay with rat liver microsomes (AID 1963578)
Summary of the method: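 Cells carrying a p53 response element–beta-lactamase reporter were plated and rested 5 h, then dosed with compound in DMSO plus rat liver microsomes and NADPH, each at 0.5 mg/mL final. After 16 h at 37 C, LiveBLAzer substrate was added for 2 h.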

[7] = p53 small molecule agonists, cell-based qHTS assay with human liver microsomes: qHTS cell viability counter screen (AID 1963579); note: nearly all actives have a fitted effect of over 45% in size; note: potency is the fitted concentration of half-maximal effect
Summary of the method: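 Cytotoxicity counter screen: p53RE-bla, 4,000 cells/well; 5 h settle, 37 C/5% CO2; cpd + HLM 0.5 mg/mL + NADPH 0.5 mg/mL (final); 16 h, 37 C; CellTiter-Glo, 30 min RT, luminescence.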

[8] = p53 small molecule agonists, cell-based qHTS assay with rat liver microsomes: qHTS cell viability counter screen (AID 1963580); note: nearly all actives have a fitted effect of over 45% in size
Summary of the method: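 Rat liver microsome (0.5 mg/mL final) and NADPH (0.5 mg/mL final) co-incubation with compounds for 16 h at 37 C on HCT-116 p53RE-bla cells; cytotoxicity taken from intracellular ATP luminescence.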

[9] = p53 small molecule agonists, cell-based qHTS assay: qHTS cell viability counter screen (AID 1963581); note: nearly all actives have a fitted effect of over 45% in size
Summary of the method: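 Multiplexed with the reporter read, a CellTiter-Glo step (30 min, room temperature) gauges ATP-based viability of HCT-116 p53RE-bla cells after 16 h compound incubation at 37 C.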

[10] = p53 small molecule agonists, cell-based qHTS assay (AID 1963582; active = well fitted activation curve with a large enough effect in the signal ratio in the repeat runs, not every such curve was filed as active; the % refers to the signal ratio)
Summary of the method: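 Beta-lactamase reporter cells (p53RE-bla) treated with compounds for 16 h at 37 C; FRET substrate, 2 h, room temperature; fluorescence intensity.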

[11] = target: 5-hydroxytryptamine receptor 2A (Homo sapiens) (UniProt P28223); test: 5-hydroxytryptamine receptor 2A (HTR2A) small molecule antagonists, cell-based qHTS assay (AID 1963586); note: nearly all actives have a fitted effect of over 45% in size; note: potency is the fitted concentration of half-maximal effect
Chain of 5-hydroxytryptamine receptor 2A (Homo sapiens) (P28223 whole entry, looked up): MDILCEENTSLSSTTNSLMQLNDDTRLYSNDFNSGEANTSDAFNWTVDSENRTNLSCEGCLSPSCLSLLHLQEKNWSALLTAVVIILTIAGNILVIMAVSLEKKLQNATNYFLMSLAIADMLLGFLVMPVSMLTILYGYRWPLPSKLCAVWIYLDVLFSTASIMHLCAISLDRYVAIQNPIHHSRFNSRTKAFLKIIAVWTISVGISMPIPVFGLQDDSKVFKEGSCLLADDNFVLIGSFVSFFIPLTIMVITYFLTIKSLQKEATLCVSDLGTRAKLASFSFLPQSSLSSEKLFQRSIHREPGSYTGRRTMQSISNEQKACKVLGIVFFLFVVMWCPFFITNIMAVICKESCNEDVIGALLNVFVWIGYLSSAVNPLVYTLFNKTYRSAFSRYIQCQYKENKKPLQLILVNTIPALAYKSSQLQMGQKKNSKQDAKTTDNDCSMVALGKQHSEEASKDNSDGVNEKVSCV
Summary of the method: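 CHO cells stably expressing human HTR2A were plated for 18 h at 37 C, then loaded with calcium dye for 1 h. Compounds were preincubated 5 min at room temperature before DOI (4 nM solution) was added. Kinetic fluorescence was read for 3 min.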

[12] = target: 5-hydroxytryptamine receptor 2A (Homo sapiens) (UniProt P28223); test: 5-hydroxytryptamine receptor 2A (HTR2A) small molecule agonists, cell-based qHTS assay (AID 1963587); note: nearly all actives have a fitted effect of over 30% in size; note: potency is the fitted concentration of half-maximal effect
Summary of the method: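 Kinetic calcium-flux fluorescence (2 min, 1 sec intervals) after compound addition in agonist mode. HTR2A-CHO cells were cultured 18 h, then dye-loaded 1 h at 37 C.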

[13] = target: Muscarinic acetylcholine receptor M1 (Homo sapiens) (UniProt P11229); test: Cholinergic receptor muscarinic 1 (CHRM1) small molecule antagonists, cell-based qHTS assay (AID 1963588); note: nearly all actives have a fitted effect of over 40% in size
Chain of Muscarinic acetylcholine receptor M1 (Homo sapiens) (P11229 whole entry, looked up): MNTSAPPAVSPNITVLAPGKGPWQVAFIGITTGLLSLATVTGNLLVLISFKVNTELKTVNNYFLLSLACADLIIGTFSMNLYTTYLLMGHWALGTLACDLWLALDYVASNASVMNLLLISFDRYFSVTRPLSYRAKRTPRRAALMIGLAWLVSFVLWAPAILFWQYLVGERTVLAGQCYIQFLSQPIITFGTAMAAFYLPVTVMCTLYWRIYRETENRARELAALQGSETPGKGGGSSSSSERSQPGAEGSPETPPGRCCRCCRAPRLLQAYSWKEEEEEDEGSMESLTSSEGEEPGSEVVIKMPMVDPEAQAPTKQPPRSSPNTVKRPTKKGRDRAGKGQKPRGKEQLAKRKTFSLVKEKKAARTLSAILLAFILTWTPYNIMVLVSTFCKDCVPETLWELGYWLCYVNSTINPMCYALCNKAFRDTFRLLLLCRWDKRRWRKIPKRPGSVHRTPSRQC
Summary of the method: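 Compounds were tested at 15 concentrations in three independent runs. Dye-loaded CHRM1-CHO cells were exposed 5 min at room temperature before stimulation by acetylcholine added at 50nM. Intracellular calcium was read kinetically on FDSS for 3 min.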

[14] = target: Muscarinic acetylcholine receptor M1 (Homo sapiens) (UniProt P11229); test: Cholinergic receptor muscarinic 1 (CHRM1) small molecule agonists, cell-based qHTS assay (AID 1963589); note: nearly all actives have a fitted effect of over 35% in size
Summary of the method: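 qHTS, 15-point titration, 3 independent runs: compounds pin-transferred onto dye-loaded CHRM1-CHO cells (human M1), calcium fluorescence followed every second to detect agonism.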

[15] = cAMP Responsive Elements (CRE) small molecule agonists, cell-based qHTS assay (AID 1963590)
Summary of the method: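 Quantitative HTS for CRE agonists: HEK 293T CRE-bla cells, overnight plating, 3 h compound incubation at 37 C/5% CO2, then 2 h room-temperature LiveBLAzer B/G FRET substrate loading.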

[16] = cAMP Responsive Elements (CRE) small molecule antagonists, cell-based qHTS assay (AID 1963591; active = well fitted inhibition curve with a large enough effect in the signal ratio in the repeat runs, not every such curve was filed as active; the % refers to the signal ratio)
Summary of the method: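 Fluorescence intensity from cleaved LiveBLAzer B/G substrate (2 h, room temperature) quantified CRE-bla activity in HEK 293T cells exposed 3 h to compound with 0.25 uM final NKH477.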

[17] = target: Beta-2 adrenergic receptor (Homo sapiens) (UniProt P07550); test: Adrenergic beta2 receptor (ADRB2) small molecule antagonists, cell-based qHTS assay (AID 1963592); note: series mostly up to about 92 µM; nearly all actives have a fitted effect of over 50% in size
Chain of Beta-2 adrenergic receptor (Homo sapiens) (P07550 whole entry, looked up): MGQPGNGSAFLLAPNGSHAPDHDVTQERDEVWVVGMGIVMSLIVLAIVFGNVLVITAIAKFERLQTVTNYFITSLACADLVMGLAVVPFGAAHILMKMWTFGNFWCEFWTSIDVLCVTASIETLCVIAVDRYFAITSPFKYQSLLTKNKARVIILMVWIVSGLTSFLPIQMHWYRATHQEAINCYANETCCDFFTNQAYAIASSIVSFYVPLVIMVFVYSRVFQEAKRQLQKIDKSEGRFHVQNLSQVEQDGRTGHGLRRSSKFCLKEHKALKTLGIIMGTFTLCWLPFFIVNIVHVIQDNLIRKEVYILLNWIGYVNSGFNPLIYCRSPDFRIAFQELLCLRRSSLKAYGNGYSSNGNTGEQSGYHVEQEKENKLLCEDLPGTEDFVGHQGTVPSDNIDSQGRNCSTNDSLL
Summary of the method: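 Assay format: CHO-ADRB2 cells, 18-20hr seeding at 37C/5% CO2, then compound plus 1nM isoproterenol agonist mix for 0.5hr RT. Homogeneous time-resolved fluorescence cAMP detection after 1hr, expressed as 665/615 nm ratio.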

[18] = target: D(2) dopamine receptor (Homo sapiens) (UniProt P14416); test: Dopamine D2 receptor (DRD2) small molecule agonists, cell-based qHTS assay (AID 1963594); note: nearly all actives have a fitted effect of over 35% in size
Chain of D(2) dopamine receptor (Homo sapiens) (P14416 whole entry, looked up): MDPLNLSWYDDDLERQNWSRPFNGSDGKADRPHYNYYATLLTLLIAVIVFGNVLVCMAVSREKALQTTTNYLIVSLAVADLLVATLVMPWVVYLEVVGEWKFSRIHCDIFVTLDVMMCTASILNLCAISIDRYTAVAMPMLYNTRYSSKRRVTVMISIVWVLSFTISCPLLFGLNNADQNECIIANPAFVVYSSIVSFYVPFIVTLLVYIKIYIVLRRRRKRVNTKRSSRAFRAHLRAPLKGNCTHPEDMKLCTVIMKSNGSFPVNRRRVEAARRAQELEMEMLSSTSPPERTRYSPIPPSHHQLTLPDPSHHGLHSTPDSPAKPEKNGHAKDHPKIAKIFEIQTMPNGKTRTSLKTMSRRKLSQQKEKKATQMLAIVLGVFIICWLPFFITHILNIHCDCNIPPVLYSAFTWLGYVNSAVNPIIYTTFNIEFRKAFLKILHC
Summary of the method: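 cAMP accumulation in DRD2-HEK293 cells measured by HTRF after 1 h detection; compounds added 10 min before NKH477 (200nM […]) forskolin-analogue stimulation, 30 min at room temperature, with Ro20-1724 present at 0.1 mM final.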

[19] = target: KiSS-1 receptor (Homo sapiens) (UniProt Q969F8); test: Human kisspeptin (KISS1R) small molecule agonists, calcium flux assay in KISS1R-HEK293 cells (AID 1920064; active = well fitted curve in the direction sought with a large enough effect in the repeat runs; an effect the other way counts as inactive or inconclusive)
Chain of KiSS-1 receptor (Homo sapiens) (Q969F8 whole entry, looked up): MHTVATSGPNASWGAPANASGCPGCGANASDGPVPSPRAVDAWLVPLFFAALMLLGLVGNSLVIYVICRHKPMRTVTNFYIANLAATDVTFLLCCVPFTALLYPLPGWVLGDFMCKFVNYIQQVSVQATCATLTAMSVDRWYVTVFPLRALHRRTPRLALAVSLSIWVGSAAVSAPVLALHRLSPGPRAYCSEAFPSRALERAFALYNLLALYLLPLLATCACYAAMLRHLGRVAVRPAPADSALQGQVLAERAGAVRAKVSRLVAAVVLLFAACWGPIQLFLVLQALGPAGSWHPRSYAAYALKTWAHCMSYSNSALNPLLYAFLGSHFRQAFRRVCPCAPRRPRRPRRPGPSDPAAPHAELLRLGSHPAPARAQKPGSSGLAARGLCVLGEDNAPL
Summary of the method: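 Triplicate 15-concentration series were applied to dye-loaded human KISS1R HEK293 cells, and agonist-evoked calcium fluorescence was captured for 3 min.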

[20] = target: D(2) dopamine receptor (Homo sapiens) (UniProt P14416); test: Dopamine D2 receptor (DRD2) small molecule antagonists, cell-based qHTS assay (AID 1963595; active = well fitted inhibition curve with a large enough effect in the signal ratio in the repeat runs, with a control signal flat; the % refers to the signal ratio)
Summary of the method: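 Cells were plated and grown for 24 h at 37 °C. Ro20-1724 (0.1 mM final) went in first, then compound for 10 min. NKH477 (200 nM) with quinpirole (12 nM) followed for 30 min at RT, then HTRF detection reagents for 1 h.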
% is set by controls: 0 for no effect and ±100 for the full control effect.

C=COCC1CCC(COC=C)CC1 (centres undefined)
inactive: Potency [1] | Potency [2] | Potency [3] | outcome [4] | Potency [5] | Potency [6] | Potency [7] | Potency [8] | Potency [9] | Potency [10] | Potency [11] | Potency [12] | Potency [13] | Potency [14] | Potency [15] | Potency [16] | Potency [17] | Potency [18]

O=C(CCN1CCN2CCCC2C1)N1c2ccccc2Sc2ccc(Cl)cc21 (centres undefined)
active: Potency [11] 8.94 µM
inactive: activity change, negative = cytotoxicity [1] -13.5% [at 19 µM] | activity, positive = activation [2] -8.3% [at 19 µM] | activity change [3] 0.23% [at 11.8 µM, hits give high values] | activation [19] -1.39% [at 15.8 µM] | activation [6] 1.06% [at 13.6 µM] | activity change, negative = cytotoxicity [7] -1.69% [at 13.5 µM] | activity change, negative = cytotoxicity [8] 2.61% [at 13.5 µM] | activity change, negative = cytotoxicity [9] -8.91% [at 13.5 µM] | activation [10] -0.768% [at 13.5 µM] | activation [12] -9.57% [at 15.9 µM] | activation [14] 0.0294% [at 15.8 µM] | activation [15] 0.0795% [at 19 µM] | activity change, negative = inhibition [16] -4.08% [at 18.9 µM] | activity change, negative = inhibition [17] 0.603% [at 19 µM] | activation [18] -31% [at 19 µM] | activity change, negative = inhibition [20] -8.25% [at 18.9 µM]

O=C1c2ccccc2S(=O)(=O)N1CCCCN1CCN(c2ncccn2)CC1
inactive: Potency [1] | Potency [2] | Potency [3] | outcome [4] | Potency [5] | Potency [6] | Potency [7] | Potency [8] | Potency [9] | Potency [10] | Potency [12] | Potency [13] | Potency [16] | Potency [17] | Potency [20]

O=C(NCCc1c[nH]c2ccccc12)c1cccnc1
inactive: Potency [1] | Potency [2] | Potency [3] | outcome [19] | Potency [5] | Potency [7] | Potency [8] | Potency [9] | Potency [10] | Potency [13] | Potency [14] | Potency [16] | Potency [20]
active: Potency [12] 3.01 µM

CCOC(=O)N1CCC(Nc2ccc(Cl)cc2N)CC1
inactive: Potency [1] | Potency [2] | Potency [3] | outcome [4] | Potency [5] | Potency [6] | Potency [7] | Potency [8] | Potency [9] | Potency [10] | Potency [11] | Potency [12] | Potency [13] | Potency [14] | Potency [17] | Potency [18] | Potency [20]

OCC(F)(F)F
inactive: Potency [1] | Potency [2] | Potency [3] | outcome [4] | Potency [5] | Potency [6] | Potency [8] | Potency [9] | Potency [10] | Potency [11] | Potency [12] | Potency [13] | Potency [15] | Potency [16] | Potency [17] | Potency [20]
active: Potency [7] 38.3 µM

O=S(=O)(O)c1ccc(N=Nc2c(O)ccc3ccccc23)cc1
inactive: Potency [2] | Potency [3] | outcome [19] | Potency [6] | Potency [7] | Potency [8] | Potency [11] | Potency [12] | Potency [13] | Potency [14] | Potency [17] | Potency [18]
active: Potency [1] 61.1 µM

CC1(C)S[C@@H]2[C@H](NC(=O)C(C(=O)O)c3ccccc3)C(=O)N2[C@H]1C(=O)O (some centres undefined)
active: Potency [7] 0.177 µM
inactive: Potency [1] | Potency [2] | Potency [3] | outcome [4] | Potency [5] | Potency [6] | Potency [8] | Potency [9] | Potency [10] | Potency [11] | Potency [12] | Potency [13] | Potency [14] | Potency [15] | Potency [16] | Potency [18] | Potency [20]
